# From PubChem BioAssay
# Active and inactive are the calls of the source. Unless noted, no rule for the calls is given here.
# Key:
# [1] = anti-His antibody binders, primary screen, artefact control for SMM control protein annotation, biochemical, small-molecule microarray, 635 nm fluorescence (AID 1128); conditions: anti-His Alexa647 antibody binding, higher = more signal;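 also: score merges feature fluorescence with signal-to-noise for each printed compound spot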
# [2] = system: Human papillomavirus type 1a E7 protein (residues 1-88); test: HPV1a E7 small-molecule binders, primary screen, biochemical, small-molecule microarray, residues 1-88, 635 nm (AID 1129); conditions: small-molecule microarray binding, fluorescence 635 nm; higher = more signal
# [3] = biological target: Focal adhesion kinase 1 (Homo sapiens) (UniProt Q05397); test: small-molecule microarray binders of FAK, primary screen, biochemical, 635/667 nm fluorescence, BSA, DTT (AID 1130); conditions: PTK2 binding, 635 nm fluorescence, higher = more signal;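 also: composite of spot emission at 667 nm and signal to noise over triplicate slides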
# [4] = system: Fibrinogen (Alexa647-labelled); test: fibrinogen binders on compound microarrays, profiling panel, artefact control for SMM control-protein annotation, biochemical, small-molecule microarray, 635/667 nm fluorescence (AID 1131); conditions: fibrinogen-A647 binding fluorescence, higher = more signal;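 also: z-score merges 667 nm fluorescence with per-spot signal-to-noise over triplicate slides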
# [5] = biological target: Follistatin (Homo sapiens) (UniProt P19883); test: follistatin binders on small-molecule microarrays, primary screen, biochemical, small-molecule microarray, 635/667 nm fluorescence (AID 1132); conditions: FST binding, 635 nm fluorescence, higher = more signal
# [6] = biological target: Fibroblast growth factor 2 (Homo sapiens) (UniProt P09038); test: FGF2 binders on small-molecule microarrays, primary screen, biochemical, small-molecule microarray, 635/667 nm fluorescence (AID 1133); conditions: small-molecule microarray binding, FGF2, fluorescence 635/667; higher = more signal
# [7] = mitochondrial membrane potential change in A549 cells, profiling panel, cell-based, JC-1 fluorescence, basal, 24 h, 100 nL (AID 1138); conditions: higher = more signal;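 also: A549 lung adenocarcinoma cells under basal conditions with no added stimulus; test concentration not given here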
# Lefty1 = Lefty1 binders on small-molecule microarrays, primary screen, biochemical, small-molecule microarray, 635/667 nm fluorescence (AID 1139); conditions: small-molecule microarray binding, fluorescence 635/667; higher = more signal
# [8] = system: wheat germ agglutinin (Triticum aestivum), Alexa647-labelled; test: wheat germ agglutinin binders on compound microarrays, profiling panel, artefact control for SMM control-protein annotation, biochemical, small-molecule microarray, 635/667 nm fluorescence (AID 1140); conditions: WGA-A647 binding, 635 nm fluorescence, higher = more signal;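 also: score merges 667 nm feature emission with signal to noise over triplicate slides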
# [9] = biological target: Luciferin 4-monooxygenase (Photinus pyralis) (UniProt P08659); test: firefly luciferase enzyme inhibitors, primary screen, biochemical, luminescence, purified enzyme, 2006 set (AID 1141); conditions: SteadyGlo luminescence, 30 min, higher = more signal, called active from +8 up or from −8 down;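 also: cell-free assay with purified firefly luciferase at 100 ng per well in PBS; test concentration not given here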
# [10] = system: Wnt5a (protein binding on small-molecule microarray); test: Wnt5a binders on small-molecule microarray, primary screen, biophysical, 635/667 nm fluorescence (AID 1142); conditions: 635 nm fluorescence, higher = more signal;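 also: fluorescence read at 667 nm with signal to noise per printed feature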
# [11] = cell viability in Huh7 cells, primary screen, cytotoxicity control for HCV replication inhibitor project, CellTiter-Glo luminescence, basal, 48 h (AID 1143); conditions: Huh7 HCV replicon, higher = more signal, called active from +8 up or from −8 down;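 also: Huh7 hepatoma cells carrying a hepatitis C replication reporter with no stimulus; test concentration not given here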
# [12] = P. aeruginosa biofilm formation inhibitors, primary screen, PAO1 strain, BacTiter-Glo luminescence, LB-PBS (AID 1144); conditions: 12 h, higher = more signal
# [13] = CREB reporter modulators without forskolin, primary screen, cell-based, PC12, CRE-LacZ reporter, unstimulated (AID 1145); conditions: no forskolin, luminescence, 4.5 h, higher = more signal, called active from +8 up or from −8 down
# [14] = CREB reporter modulators under forskolin, primary screen, cell-based, PC12, CRE-LacZ reporter, forskolin-stimulated (AID 1146); conditions: luminescence, 4.5 h, higher = more signal, called active from +8 up or from −8 down;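 also: PC12 cells with 6xCRE LacZ reporter stimulated by forskolin 10 µM; beta-galactosidase reporter signal reflecting CREB driven transcription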
# [15] = biological target: Streptavidin (Streptomyces avidinii) (UniProt P22629); test: streptavidin binders on small-molecule microarray, primary screen, artefact control for SMM compound annotation, biophysical, 635/667 nm fluorescence (AID 1147); conditions: streptavidin binding, higher = more signal;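 also: signal reflects streptavidin binding to arrayed compounds as a control protein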
# [16] = small-molecule binders of probe aInhba, primary screen, biochemical, small-molecule microarray, 635/667 nm fluorescence (AID 1148); conditions: higher = more signal;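 also: score merges 667nm spot fluorescence with signal-to-noise for antibody binding to printed compounds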
# Torsin-1A (Homo sapiens) [17] = biological target: Torsin-1A (Homo sapiens) (UniProt O14656); test: torsin A binders from cell lysate, primary screen, small-molecule microarray, wild-type, 635/667 nm (AID 1149); conditions: COS7 hTOR1A-WT lysate, 635 nm fluorescence, higher = more signal
# Torsin-1A (Homo sapiens) [18] = biological target: Torsin-1A (Homo sapiens) (UniProt O14656); test: small-molecule binders of mutant TOR1A in lysate, primary screen, cell lysate, small-molecule microarray, COS7 lysate, 635/667 nm fluorescence (AID 1150); conditions: COS7 hTOR1A mutant lysate, 635 nm fluorescence, higher = more signal;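 also: score pools 667 nm emission and signal to noise measuring lysate protein binding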
# [19] = system: Sonic hedgehog protein (Shh); test: small-molecule binders of Shh protein, primary screen, biochemical, small-molecule microarray, 635/667 nm fluorescence (AID 1151); conditions: small-molecule microarray binding, 635 nm fluorescence; higher = more signal;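 also: Shh protein binding to compounds spotted on small-molecule microarray slides; score combines spot fluorescence intensity with signal-to-noise across triplicate slides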
# Chain of Luciferin 4-monooxygenase (Photinus pyralis) (P08659 whole entry, looked up): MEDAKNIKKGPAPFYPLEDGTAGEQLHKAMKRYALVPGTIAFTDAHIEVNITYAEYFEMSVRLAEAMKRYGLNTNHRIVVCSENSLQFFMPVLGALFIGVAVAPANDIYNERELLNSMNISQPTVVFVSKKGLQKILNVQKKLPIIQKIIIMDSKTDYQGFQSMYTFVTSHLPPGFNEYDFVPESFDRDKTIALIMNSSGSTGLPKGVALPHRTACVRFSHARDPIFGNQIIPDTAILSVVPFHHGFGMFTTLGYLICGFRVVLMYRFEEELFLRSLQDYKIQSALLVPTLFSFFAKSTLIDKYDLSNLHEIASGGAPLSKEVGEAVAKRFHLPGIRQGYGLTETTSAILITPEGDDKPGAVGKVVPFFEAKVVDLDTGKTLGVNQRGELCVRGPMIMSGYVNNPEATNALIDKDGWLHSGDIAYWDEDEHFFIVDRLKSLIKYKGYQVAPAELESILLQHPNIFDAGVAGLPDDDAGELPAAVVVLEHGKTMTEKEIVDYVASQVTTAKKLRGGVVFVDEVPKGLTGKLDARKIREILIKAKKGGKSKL
# Chain of Fibroblast growth factor 2 (Homo sapiens) (P09038 whole entry, looked up): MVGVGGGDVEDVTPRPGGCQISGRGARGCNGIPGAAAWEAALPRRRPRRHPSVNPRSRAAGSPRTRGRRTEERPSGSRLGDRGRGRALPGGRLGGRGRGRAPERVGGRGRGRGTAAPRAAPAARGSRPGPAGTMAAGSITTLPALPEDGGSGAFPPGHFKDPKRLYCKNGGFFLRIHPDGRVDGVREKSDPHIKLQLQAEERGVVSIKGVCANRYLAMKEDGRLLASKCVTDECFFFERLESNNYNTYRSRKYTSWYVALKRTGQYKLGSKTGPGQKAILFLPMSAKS
# Chain of Streptavidin (Streptomyces avidinii) (P22629 whole entry, looked up): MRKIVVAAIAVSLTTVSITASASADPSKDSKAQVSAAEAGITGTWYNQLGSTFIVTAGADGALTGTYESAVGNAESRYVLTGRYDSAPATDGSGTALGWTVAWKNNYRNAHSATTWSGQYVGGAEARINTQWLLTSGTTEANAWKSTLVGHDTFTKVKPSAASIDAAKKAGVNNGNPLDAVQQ
# Chain of Focal adhesion kinase 1 (Homo sapiens) (Q05397 whole entry, looked up): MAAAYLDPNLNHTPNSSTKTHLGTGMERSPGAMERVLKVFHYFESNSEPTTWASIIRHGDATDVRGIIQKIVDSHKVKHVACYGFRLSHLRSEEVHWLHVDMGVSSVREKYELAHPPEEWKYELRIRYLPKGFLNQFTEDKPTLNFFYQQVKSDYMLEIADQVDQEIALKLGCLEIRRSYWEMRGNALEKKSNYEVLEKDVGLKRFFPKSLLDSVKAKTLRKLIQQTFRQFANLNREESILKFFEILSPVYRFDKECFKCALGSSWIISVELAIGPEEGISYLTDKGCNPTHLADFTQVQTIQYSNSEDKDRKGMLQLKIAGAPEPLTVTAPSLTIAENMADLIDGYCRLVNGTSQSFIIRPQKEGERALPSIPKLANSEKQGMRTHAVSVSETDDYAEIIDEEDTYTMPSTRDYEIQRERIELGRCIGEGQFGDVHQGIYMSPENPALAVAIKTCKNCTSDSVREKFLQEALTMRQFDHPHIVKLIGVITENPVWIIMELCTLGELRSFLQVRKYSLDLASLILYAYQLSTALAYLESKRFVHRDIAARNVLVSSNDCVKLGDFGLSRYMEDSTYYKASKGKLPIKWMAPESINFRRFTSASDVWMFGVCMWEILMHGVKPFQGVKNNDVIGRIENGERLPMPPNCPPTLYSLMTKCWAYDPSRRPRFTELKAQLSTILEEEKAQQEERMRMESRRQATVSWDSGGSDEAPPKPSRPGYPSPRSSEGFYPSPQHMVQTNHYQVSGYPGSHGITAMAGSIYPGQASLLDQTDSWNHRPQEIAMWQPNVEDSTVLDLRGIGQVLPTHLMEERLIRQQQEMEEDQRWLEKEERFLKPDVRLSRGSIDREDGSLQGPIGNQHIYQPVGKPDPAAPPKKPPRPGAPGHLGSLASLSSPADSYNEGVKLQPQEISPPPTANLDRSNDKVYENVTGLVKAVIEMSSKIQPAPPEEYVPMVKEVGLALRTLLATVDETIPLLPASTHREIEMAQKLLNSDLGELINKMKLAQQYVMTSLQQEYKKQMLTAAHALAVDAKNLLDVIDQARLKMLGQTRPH
# Chain of Follistatin (Homo sapiens) (P19883 whole entry, looked up): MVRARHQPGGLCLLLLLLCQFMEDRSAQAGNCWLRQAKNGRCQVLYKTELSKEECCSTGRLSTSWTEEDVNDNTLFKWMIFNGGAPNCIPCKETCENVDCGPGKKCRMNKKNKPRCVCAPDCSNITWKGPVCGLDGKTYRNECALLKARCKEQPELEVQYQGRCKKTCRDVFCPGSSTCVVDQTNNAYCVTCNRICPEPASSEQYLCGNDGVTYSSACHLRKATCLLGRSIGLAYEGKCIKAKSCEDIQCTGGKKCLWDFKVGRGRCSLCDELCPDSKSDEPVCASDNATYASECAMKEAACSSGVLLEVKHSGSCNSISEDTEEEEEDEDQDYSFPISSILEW
# Chain of Torsin-1A (Homo sapiens) (O14656 whole entry, looked up): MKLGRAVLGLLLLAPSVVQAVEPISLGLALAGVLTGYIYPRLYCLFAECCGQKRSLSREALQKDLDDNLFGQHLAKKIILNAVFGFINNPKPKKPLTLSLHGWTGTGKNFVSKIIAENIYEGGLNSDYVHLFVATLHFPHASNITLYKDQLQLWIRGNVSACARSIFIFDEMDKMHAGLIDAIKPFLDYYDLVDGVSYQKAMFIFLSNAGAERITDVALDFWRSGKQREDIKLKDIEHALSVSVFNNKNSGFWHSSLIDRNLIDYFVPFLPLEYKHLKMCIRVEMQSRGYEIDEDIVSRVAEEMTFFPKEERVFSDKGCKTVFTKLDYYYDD
Compound,composite z-score [1],composite z-score [2],composite z-score [3],composite z-score [4],composite z-score [5],composite z-score [6],z-score [7],composite z-score (Lefty1),composite z-score [8],z-score [9],composite z-score [10],z-score [11],z-score [12],z-score [13],z-score [14],composite z-score [15],composite z-score [16],composite z-score (Torsin-1A (Homo sapiens) [17]),composite z-score (Torsin-1A (Homo sapiens) [18]),composite z-score [19]
O=C1O[C@H](c2ccccc2)[C@H](c2ccccc2)N2[C@H]1[C@@H](C(=O)NC[C@H](O)c1ccccc1)[C@]1(C(=O)Nc3ccc(C#CC4(O)CCCCCC4)cc31)[C@H]2c1ccccc1OCCO,1.26,1.19,0.412,0.494,1.26,1.54,-1.24,0.586,0.794,0.361 (inactive),1.21,-5.52 (inactive),-0.52 (inactive),-0.325 (inactive),-0.349 (inactive),-0.428,0.214,0.644,1.08,0.877
O=C1C2C=CC(C(O)c3ccc(-c4ccccc4)s3)N(Nc3ccccc3F)C2C(=O)N1c1ccccc1 (stereo not given),1.29,1.21,0.816,0.997,1.18,1.16,-1.12,0.133,0.994,-0.324 (inactive),0.26,0.0093 (inactive),-0.729 (inactive),0.629 (inactive),0.383 (inactive),1.06,-0.205,0.254,0.404,0.433
O=C1C2C=CC(C(O)c3ccc(Br)cc3)N(n3cnnc3)C2C(=O)N1Cc1ccccc1 (stereo not given),0.648,1.16,0.407,0.974,0.722,0.298,-0.901,0.425,1.15,1.66 (inactive),0.175,0.245 (inactive),0.913 (inactive),0.127 (inactive),1.03 (inactive),1.27,-0.0375,0.489,1.05,0.232
CCCC[C@@H]1C[C@H]1[C@@H](NC(=O)c1ccccc1)c1ccccc1,1.47,-0.23,0.202,0.244,0.671,0.085,-1.03,-0.235,0.136,1.19 (inactive),0.209,-0.877 (inactive),0.727 (inactive),0.0041 (inactive),0.79 (inactive),0.0499,0.401,-0.477,-0.0734,-0.412
C#C[C@H]1Oc2ccccc2S(=O)(=O)N2CCC[C@@H]12,-0.233,-0.704,-0.434,-0.597,0.963,0.0278,0.092,1.51,-0.719,0.119 (inactive),-0.0713,-0.0352 (inactive),-0.0287 (inactive),0.126 (inactive),1.3 (inactive),-0.14,-0.278,0.461,0.512,1.63
COCCOC(=O)N1C(=O)[C@@]2(c3cc(C#Cc4ccc(OC)cc4)ccc31)[C@H](c1ccc(O)cc1)N1[C@H](c3ccccc3)[C@H](c3ccccc3)OC(=O)[C@H]1[C@@H]2C(=O)N1CCN(c2ncccn2)CC1,1.23,1.18,0.351,0.624,1.36,0.712,-0.863,0.604,0.584,0.384 (inactive),-0.0114,-0.949 (inactive),-0.166 (inactive),-0.114 (inactive),0.75 (inactive),0.0875,0.199,0.487,0.651,0.982
